Assay [1] can be described thus: Tanguay_ZF_120hpf_AXIS_legacy: (Legacy) Oregon State University Tanguay Lab 120 Hour Post-fertilization zebrafish Assay for Body Axis Malformation (AID 2283635).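 For AC50: potency for an increased fraction of larvae scored with body axis malformation.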 An outline of the steps: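 Each dechorionated embryo was exposed alone from 6 hpf, with DMSO at 0.64% (vol/vol) and trimethyltin chloride 5 uM as positive control. Axis malformation was recorded at 120 hpf unless the embryo had died.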

Assay [2] in a line: Tanguay_ZF_120hpf_EYE_legacy: (Legacy) Oregon State University Tanguay Lab 120 Hour Post-fertilization zebrafish Assay for Eye Malformation (AID 2283636).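 Note: binary presence or absence of eye malformation scored by brightfield in 120 hpf larvae.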 An outline of the steps: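 Dechorionated Tropical 5D zebrafish embryos, one per well from 6 hpf, static exposure to 120 hpf at 28C, 0.64% DMSO. Eye malformation scored present/absent by brightfield; dead embryos not scored.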

The nature of assay [3]: Tanguay_ZF_120hpf_JAW_legacy: (Legacy) Oregon State University Tanguay Lab 120 Hour Post-fertilization zebrafish Assay for Jaw Malformation (AID 2283638).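 For AC50: active means more embryos with jaw malformation than DMSO controls.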 An outline of the steps: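 Wild-type 5D embryos, chorion removed at 4 hpf, dosed singly from 6 hpf; 28C static, sealed, foil-covered, to 120 hpf. Endpoint: jaw defect yes/no (brightfield); mortality excludes scoring.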

Assay [4] in a line: Tanguay_ZF_120hpf_OTIC_legacy: (Legacy) Oregon State University Tanguay Lab 120 Hour Post-fertilization zebrafish Assay for Otic Vesicle Malformation (AID 2283639). In a few lines: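 Otic vesicle malformation is read as a yes/no morphology call at 120 hpf. Exposure is static at 28C with 0.64% (vol/vol) DMSO; embryos that die are excluded from non-mortality endpoints.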
Assay [5] is described as follows: Tanguay_ZF_120hpf_PE_legacy: (Legacy) Oregon State University Tanguay Lab 120 Hour Post-fertilization zebrafish Assay for Pericardial Edema (AID 2283640).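 For AC50: potency for increased incidence of pericardial edema versus DMSO baseline.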 An outline of the steps:
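Zebrafish larvae are exposed from early development to 120 hpf at 28C, with 0.64% DMSO final. Each surviving larva receives a yes/no pericardial edema call by brightfield imaging, analysed relative to the DMSO baseline.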

Assay [6] in a line: Tanguay_ZF_120hpf_BRAI_legacy: (Legacy) Oregon State University Tanguay Lab 120 Hour Post-fertilization zebrafish Assay for Brain Malformation (AID 2283641). In a few lines: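 Static exposure of staged wild-type embryos until 120 hpf, kept at 28C with light excluded and final DMSO of 0.64% (vol/vol). Presence or absence of brain malformation was noted under brightfield; mortality precluded scoring.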

A short description of assay [7]: Tanguay_ZF_120hpf_SOMI_legacy: (Legacy) Oregon State University Tanguay Lab 120 Hour Post-fertilization zebrafish Assay for Somite Malformation (AID 2283647). An outline of the steps:
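Somitogenesis defects are recorded as binary calls in whole larvae at 120 hpf after continuous static chemical exposure starting at 6 hpf in dechorionated 5D embryos. DMSO serves as negative control and baseline.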

The nature of assay [8]: Tanguay_ZF_120hpf_PFIN_legacy: (Legacy) Oregon State University Tanguay Lab 120 Hour Post-fertilization zebrafish Assay for Pectoral Fin Malformation (AID 2283648).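 Note: each larva judged yes or no for fin defect by brightfield with dead larvae skipped.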 An outline of the steps: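 Dechorionated Tropical 5D wild-type zebrafish embryos, one per well, statically exposed from 6 to 120 hpf at 28C with 0.64% DMSO final. Pectoral fin malformation scored present/absent by brightfield at 120 hpf; not scored in dead embryos.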

The nature of assay [9]: Tanguay_ZF_120hpf_PIG_legacy: (Legacy) Oregon State University Tanguay Lab 120 Hour Post-fertilization zebrafish Assay for Pigmentation Malformation (AID 2283650). An outline of the steps:
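Dechorionated Tropical 5D wild-type embryos, one per well from 6 hpf, statically exposed at 28C in the dark until 120 hpf, 0.64% DMSO final. Pigmentation scored present/absent by brightfield microscopy; dead embryos not scored; fitted versus DMSO.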

Assay [10] can be described thus: Tanguay_ZF_120hpf_CIRC_legacy: (Legacy) Oregon State University Tanguay Lab 120 Hour Post-fertilization zebrafish Assay for Circulatory Malformation (AID 2283651). An outline of the steps:
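Using wild-type Tropical 5D zebrafish, we exposed dechorionated embryos from 6 to 120 hpf in embryo medium with 0.64% DMSO. Circulatory defects were scored as present or absent; 5uM trimethyltin chloride served as positive control.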

Read-out in assay [11]: kallikrein-3 (KLK3), KLK3 (gene 354)
Put plainly: LTEA_HepaRG_KLK3: Life Technologies and Expression Analysis (LTEA) Assay for kallikrein-3 (KLK3) using HepaRG (AID 2283652; active = hit-call score of the fitted dose curve at least 0.9, where 1 is the maximum; inactive = score below 0.9). As to conditions: mRNA level, 48 h; actives raise or lower the signal. In a few lines: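 Differentiated human HepaRG cells in serum-free induction medium exposed 48 h in duplicate, eight-point half-log series from 100 uM in 0.5% DMSO. KLK3 mRNA by qRT-PCR, normalised to ACTB, GAPDH, POLR2A; bidirectional fit versus DMSO.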

Read-out in assay [12]: solute carrier (SLC22A6), SLC22A6 (gene 9356)
In words: LTEA_HepaRG_SLC22A6: Life Technologies and Expression Analysis (LTEA) Assay for solute carrier (SLC22A6) using HepaRG (AID 2283653; active = hit-call score of the fitted dose curve at least 0.9, where 1 is the maximum; inactive = score below 0.9). The settings on record: mRNA level, 48 h; actives raise or lower the signal. In a few lines: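 Gene-expression endpoint in HepaRG hepatic cells: duplicate 8-point concentration-response, highest 100 uM, 48 h treatment in serum-free medium with 0.5% DMSO. SLC22A6 expression measured by qRT-PCR, normalised to ACTB/GAPDH/POLR2A.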

Assay [13] is described as follows: Tanguay_ZF_120hpf_SWIM_legacy: (Legacy) Oregon State University Tanguay Lab 120 Hour Post-fertilization zebrafish Assay for Swim Bladder Malformation (AID 2283654).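 Note: swim bladder malformation in each larva scored yes or no under brightfield.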 An outline of the steps:
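Dechorionated wild-type Tropical 5D zebrafish embryos, one per well from 6 hpf, were statically exposed at 28C until 120 hpf in 0.64% DMSO. Swim bladder malformation scored as present/absent by brightfield microscopy; not scored in dead larvae.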

The nature of assay [14]: Tanguay_ZF_120hpf_TRUN_legacy: (Legacy) Oregon State University Tanguay Lab 120 Hour Post-fertilization zebrafish Assay for Truncated Body (AID 2283655). An outline of the steps:
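Single dechorionated zebrafish embryos received test chemical from 6 hpf in 0.64% DMSO, kept at 28C. At 120 hpf, brightfield inspection noted any truncated body.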

Assay [15] is described as follows: Tanguay_ZF_120hpf_NC_legacy: (Legacy) Oregon State University Tanguay Lab 120 Hour Post-fertilization zebrafish Assay for Notochord and Tail Malformation (AID 2283656). In a few lines: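 Dechorionated 5D zebrafish, 1/well from 6 hpf; static exposure to 120 hpf, 28C, sealed, dark; final DMSO 0.64% v/v. NC scored binary (present/absent); dead embryos not scored. Fit vs DMSO baseline, gain direction.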

Read-out in assay [16]: matrix metalloproteinase-1 (MMP1), MMP1 (gene 4312)
In words: LTEA_HepaRG_MMP1: Life Technologies and Expression Analysis (LTEA) Assay for matrix metalloproteinase-1 (MMP1) using HepaRG (AID 2283658; active = hit-call score of the fitted dose curve at least 0.9, where 1 is the maximum; inactive = score below 0.9). The settings on record: mRNA level, 48 h; actives raise or lower the signal. An outline of the steps:
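In this screen, human liver HepaRG cultures receive each chemical in duplicate for 48 h (top 100 uM, 0.5% DMSO). MMP1 expression is then quantified by TaqMan qRT-PCR with ACTB/GAPDH/POLR2A normalization.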

Read-out in assay [17]: Broad substrate specificity ATP-binding cassette transporter ABCG2 (Homo sapiens) (UniProt Q9UNQ0)
Put plainly: CLD_ABCG2_6hr: CellzDirect (CLD) Gene Expression Assay for ABC Transporter (ABCG2) at 6 hours (AID 2283660). In a few lines:
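Primary human hepatocytes dosed daily with chemicals at multiple concentrations (0.2% DMSO vehicle), harvested 6 h after dosing. ABCG2 mRNA induction read by quantitative nuclease protection assay (qNPA) chemiluminescence; gain of signal fitted against DMSO baseline.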

The nature of assay [18]: Tanguay_ZF_120hpf_CFIN_legacy: (Legacy) Oregon State University Tanguay Lab 120 Hour Post-fertilization zebrafish Assay for Caudal Fin Malformation (AID 2283649). In a few lines:
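Single dechorionated 5D wild-type embryos are dosed at 6 hpf (final DMSO 0.64%) and held statically at 28C. Caudal fin malformation is recorded as present or absent at 120 hpf under brightfield, excluding dead embryos.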

A short description of assay [19]: Tanguay_ZF_120hpf_SNOU_legacy: (Legacy) Oregon State University Tanguay Lab 120 Hour Post-fertilization zebrafish Assay for Snout Malformation (AID 2283637). In a few lines:
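Dechorionated tropical 5D wild-type zebrafish embryos exposed statically from 6 to 120 hpf at 28C, one per well, in 0.64% DMSO. Snout malformation scored as present/absent by brightfield at 120 hpf; dead embryos not scored.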

Values joined by “and” are separate entries in the source; they are usually repeats but may differ in a detail not shown here. Identical values can stand only once. Records with an inconclusive call do not appear. Where a structure was tested more than once in an assay, its records may differ in their call. Active and inactive are the calls of the source. Rule for the calls, unless noted: active = hit-call score of the fitted dose curve at least 0.9, where 1 is the maximum; inconclusive = response in the unintended direction; inactive = score below 0.9.

Sequence of Broad substrate specificity ATP-binding cassette transporter ABCG2 (Homo sapiens) (Q9UNQ0 whole entry, looked up): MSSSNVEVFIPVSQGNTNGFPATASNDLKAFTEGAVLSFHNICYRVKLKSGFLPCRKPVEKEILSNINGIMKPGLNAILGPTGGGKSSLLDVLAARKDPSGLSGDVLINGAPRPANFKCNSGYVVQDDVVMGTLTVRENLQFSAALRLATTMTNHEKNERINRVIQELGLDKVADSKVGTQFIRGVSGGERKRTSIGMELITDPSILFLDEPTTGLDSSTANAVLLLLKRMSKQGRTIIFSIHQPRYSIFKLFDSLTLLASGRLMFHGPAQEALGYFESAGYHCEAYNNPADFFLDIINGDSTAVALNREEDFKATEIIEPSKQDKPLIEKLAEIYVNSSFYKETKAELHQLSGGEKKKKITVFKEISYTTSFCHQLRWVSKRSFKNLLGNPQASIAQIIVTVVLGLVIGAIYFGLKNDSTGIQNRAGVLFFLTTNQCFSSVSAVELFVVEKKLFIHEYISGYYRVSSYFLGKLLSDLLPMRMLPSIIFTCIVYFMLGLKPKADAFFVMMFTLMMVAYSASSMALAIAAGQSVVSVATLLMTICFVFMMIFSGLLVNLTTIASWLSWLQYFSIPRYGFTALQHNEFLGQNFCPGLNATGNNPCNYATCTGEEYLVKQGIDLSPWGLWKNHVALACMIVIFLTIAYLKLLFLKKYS

As a reminder, the AC50 is the concentration at which the activity in the assay is half-maximal. Regarding `CN1CSC(=S)N(C)C1`, the concentration at half-maximal activity (AC50) in assay [1] is 21.3 µM (active); in assay [2] it was 34.9 µM (active); in assay [3] it was 8.18 µM (active); in [5], 35 µM (active); in assay [15], 6.95 µM (active). Also, the molecule was classed as inactive in [4], in assay [6], in assay [7], in assay [8], in assay [9] and in assay [10]. Also, the result in [11], in [12], in assay [13], in assay [14], in assay [16] and in assay [17] was inactive.

For `N#CN`, the call in assay [1], in assay [2], in assay [3], in assay [4], in assay [5] and in assay [6] was inactive. In addition, the outcome in [7], in [8], in [18], in [9], in assay [10] and in assay [13] was inactive. Further, the molecule was classed as inactive in assay [14] and in assay [17].

For the molecule `ClC1C(Cl)C(Cl)C(Cl)C(Cl)C1Cl` (centres undefined), the result in [1], in assay [2], in [3], in [4], in [5] and in assay [6] was inactive. Also, the result in assay [7], in assay [8], in assay [18], in assay [9], in assay [10] and in [12] was inactive. The result in assay [13], in assay [14], in assay [15], in assay [16] and in assay [17] was inactive.

For the molecule `O=S(=O)(O)C(F)(F)C(F)(F)C(F)(F)C(F)(F)C(F)(F)C(F)(F)C(F)(F)C(F)(F)F`, the AC50 is 25 µM (active) and 42.3 µM (active) and 42.2 µM (active) in assay [1]; 37 µM (active) in assay [2]; 26.5 µM (active) and 43.5 µM (active) in assay [3]; 47.5 µM (active) in assay [4]; 14.5 µM (active) and 36.8 µM (active) in assay [5]; 34.2 µM (active) in [6]. Moreover, the AC50 in assay [7] is 33.8 µM (active); in assay [8], 36 µM (active); in assay [18] it was 12.2 µM (active); in [9], 46.6 µM (active); in assay [10] it was 42.5 µM (active); in assay [14], 10.6 µM (active) and 21.2 µM (active). For the same molecule, the call in assay [1], in assay [2], in assay [3], in [4], in assay [5] and in assay [6] was inactive. The outcome in assay [7], in assay [8], in [18], in assay [9], in assay [10] and in assay [13] was inactive. The result in assay [14] and in assay [15] was inactive.

For `CCCN(CCC)c1c([N+](=O)[O-])cc(C(F)(F)F)cc1[N+](=O)[O-]`, the outcome in assay [1], in assay [2], in assay [19], in [3], in assay [7] and in assay [8] was inactive. Further, the outcome in [18], in assay [9], in assay [10], in [12], in assay [13] and in assay [14] was inactive. Further, the call in [15], in assay [16] and in assay [17] was inactive.
